{"source": "the supplement of paper PMC11006884", "note": "Targets with a hit are over-represented here; the source holds about 6,500 in all. About 2% of all pairs of compound and target were hits.", "data": [{"compound": "COC(=O)C#Cc1ccccc1 [methyl 3-phenylpropiolate]", "experiment": "log2 ratio of iodoacetamide-alkyne labeling of the cysteine site, DMSO over compound (competition); higher = stronger covalent engagement of the cysteine by the compound, active = 1 or more", "details": "500 µM; treatment time 1 h; system: HEK293T cell lysate", "summary_of_the_method": "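Electrophile (500 µM) or vehicle was added to HEK293T lysate (2 mg/mL) for 1 h at ambient temperature before iodoacetamide alkyne labelling (1 h) and click coupling to sCIP-TMT reagents. After pooling, overnight trypsin digestion at 37 °C, streptavidin enrichment and acid elution, peptides were measured by Orbitrap Eclipse LC-MS/MS with FAIMS and quantified in FragPipe. Each cysteine's log2 competition ratio compares mean control-channel with mean compound-channel reporter intensity, control over compound. Data came from duplicate channels across three replicates, excluding cysteines quantified in only one replicate.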", "values": [{"target": "IPO4 C350 (UniProt Q8TEX9)", "log2 ratio of iodoacetamide-alkyne labeling": "0.564 (inactive)"}, {"target": "RSBN1L C280 (UniProt Q6PCB5)", "sequence (Q6PCB5 whole entry, looked up)": "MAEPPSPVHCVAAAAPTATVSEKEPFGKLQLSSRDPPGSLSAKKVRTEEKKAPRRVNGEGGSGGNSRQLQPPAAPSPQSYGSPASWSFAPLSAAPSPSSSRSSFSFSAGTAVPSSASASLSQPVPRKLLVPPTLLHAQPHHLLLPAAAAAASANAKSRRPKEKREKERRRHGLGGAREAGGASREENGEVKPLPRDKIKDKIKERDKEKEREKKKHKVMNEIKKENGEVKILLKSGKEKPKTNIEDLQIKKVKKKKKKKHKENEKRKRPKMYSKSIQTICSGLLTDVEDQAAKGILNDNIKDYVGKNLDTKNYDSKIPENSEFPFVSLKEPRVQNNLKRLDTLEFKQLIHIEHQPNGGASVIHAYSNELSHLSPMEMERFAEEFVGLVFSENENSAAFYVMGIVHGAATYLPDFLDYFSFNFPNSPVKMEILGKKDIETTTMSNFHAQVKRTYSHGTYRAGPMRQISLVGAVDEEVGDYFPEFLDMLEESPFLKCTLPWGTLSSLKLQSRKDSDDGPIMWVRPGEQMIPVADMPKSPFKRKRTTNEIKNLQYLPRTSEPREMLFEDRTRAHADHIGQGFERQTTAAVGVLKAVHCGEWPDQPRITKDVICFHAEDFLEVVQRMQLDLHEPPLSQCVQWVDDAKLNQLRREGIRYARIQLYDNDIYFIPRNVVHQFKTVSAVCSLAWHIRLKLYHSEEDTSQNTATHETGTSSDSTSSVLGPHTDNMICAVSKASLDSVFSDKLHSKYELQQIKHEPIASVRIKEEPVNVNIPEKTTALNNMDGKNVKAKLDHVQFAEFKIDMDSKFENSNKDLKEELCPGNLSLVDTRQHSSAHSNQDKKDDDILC", "log2 ratio of iodoacetamide-alkyne labeling": "0.649 (inactive)"}, {"target": "UniProt Q8WU20_C415", "log2 ratio of iodoacetamide-alkyne labeling": "0.241 (inactive)"}, {"target": "LPCAT1 C216 (UniProt Q8NF37)", "log2 ratio of iodoacetamide-alkyne labeling": "0.211 (inactive)"}, {"target": "PHIP C612 (UniProt Q8WWQ0)", "log2 ratio of iodoacetamide-alkyne labeling": "-0.25 (inactive)"}, {"target": "UniProt Q8NFC6_C2164", "log2 ratio of iodoacetamide-alkyne labeling": "0.286 (inactive)"}, {"target": "ARID2 C1549 (UniProt Q68CP9)", "log2 ratio of iodoacetamide-alkyne labeling": "0.434 (inactive)"}, {"target": "LUZP1 C594 (UniProt Q86V48)", "log2 ratio of iodoacetamide-alkyne labeling": "1.19 (active)"}, {"target": "ANKRD40 C358 (UniProt Q6AI12)", "log2 ratio of iodoacetamide-alkyne labeling": "1.2 (active)"}, {"target": "TBC1D15 C686 (UniProt Q8TC07)", "log2 ratio of iodoacetamide-alkyne labeling": "0.635 (inactive)"}, {"target": "PDLIM5 C449 (UniProt Q96HC4)", "sequence (Q96HC4 whole entry, looked up)": "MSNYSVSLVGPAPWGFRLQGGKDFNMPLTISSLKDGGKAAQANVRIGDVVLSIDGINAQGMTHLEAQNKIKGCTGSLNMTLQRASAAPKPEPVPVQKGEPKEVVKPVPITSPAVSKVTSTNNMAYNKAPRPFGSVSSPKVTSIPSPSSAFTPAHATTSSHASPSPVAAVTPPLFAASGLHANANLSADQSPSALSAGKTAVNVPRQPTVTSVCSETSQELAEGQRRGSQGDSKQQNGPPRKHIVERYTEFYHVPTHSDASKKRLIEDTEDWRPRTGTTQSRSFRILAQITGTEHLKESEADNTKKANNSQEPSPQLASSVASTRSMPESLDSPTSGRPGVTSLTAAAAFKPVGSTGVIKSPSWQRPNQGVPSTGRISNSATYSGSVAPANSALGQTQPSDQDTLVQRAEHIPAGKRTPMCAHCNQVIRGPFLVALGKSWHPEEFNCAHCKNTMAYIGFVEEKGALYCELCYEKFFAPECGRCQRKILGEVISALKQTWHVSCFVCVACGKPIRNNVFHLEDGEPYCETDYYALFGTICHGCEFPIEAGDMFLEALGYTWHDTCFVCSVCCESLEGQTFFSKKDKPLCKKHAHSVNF", "log2 ratio of iodoacetamide-alkyne labeling": "0.0755 (inactive)"}, {"target": "MTHFD1L C778 (UniProt Q6UB35)", "log2 ratio of iodoacetamide-alkyne labeling": "1.1 (active)"}, {"target": "TUBA1C C295 (UniProt Q9BQE3)", "log2 ratio of iodoacetamide-alkyne labeling": "0.453 (inactive)"}, {"target": "AKAP1 C102 (UniProt Q92667)", "log2 ratio of iodoacetamide-alkyne labeling": "0.334 (inactive)"}, {"target": "FBXO30 C317 (UniProt Q8TB52)", "log2 ratio of iodoacetamide-alkyne labeling": "0.564 (inactive)"}, {"target": "PRPF8 C435 (UniProt Q6P2Q9)", "log2 ratio of iodoacetamide-alkyne labeling": "1.24 (active)"}, {"target": "UniProt Q8NFC6_C686", "log2 ratio of iodoacetamide-alkyne labeling": "0.47 (inactive)"}, {"target": "MACROD1 C199 (UniProt Q9BQ69)", "sequence (Q9BQ69 whole entry, looked up)": "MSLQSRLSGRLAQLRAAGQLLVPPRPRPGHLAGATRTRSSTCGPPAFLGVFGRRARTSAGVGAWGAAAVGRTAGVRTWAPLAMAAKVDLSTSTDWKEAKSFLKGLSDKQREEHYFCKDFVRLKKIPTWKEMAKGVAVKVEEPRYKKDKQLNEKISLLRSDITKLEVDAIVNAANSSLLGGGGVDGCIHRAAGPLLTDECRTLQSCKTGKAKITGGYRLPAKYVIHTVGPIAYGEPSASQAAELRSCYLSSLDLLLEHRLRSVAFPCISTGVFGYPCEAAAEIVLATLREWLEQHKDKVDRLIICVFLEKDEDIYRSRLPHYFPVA", "log2 ratio of iodoacetamide-alkyne labeling": "-0.0967 (inactive)"}, {"target": "NUP205 C877 (UniProt Q92621)", "log2 ratio of iodoacetamide-alkyne labeling": "0.102 (inactive)"}, {"target": "TRUB1 C269 (UniProt Q8WWH5)", "log2 ratio of iodoacetamide-alkyne labeling": "0.163 (inactive)"}, {"target": "EXOC6 C28 (UniProt Q8TAG9)", "log2 ratio of iodoacetamide-alkyne labeling": "0.489 (inactive)"}, {"target": "LARP1 C502 (UniProt Q6PKG0)", "log2 ratio of iodoacetamide-alkyne labeling": "0.269 (inactive)"}, {"target": "NKAP C349 (UniProt Q8N5F7)", "sequence (Q8N5F7 whole entry)": "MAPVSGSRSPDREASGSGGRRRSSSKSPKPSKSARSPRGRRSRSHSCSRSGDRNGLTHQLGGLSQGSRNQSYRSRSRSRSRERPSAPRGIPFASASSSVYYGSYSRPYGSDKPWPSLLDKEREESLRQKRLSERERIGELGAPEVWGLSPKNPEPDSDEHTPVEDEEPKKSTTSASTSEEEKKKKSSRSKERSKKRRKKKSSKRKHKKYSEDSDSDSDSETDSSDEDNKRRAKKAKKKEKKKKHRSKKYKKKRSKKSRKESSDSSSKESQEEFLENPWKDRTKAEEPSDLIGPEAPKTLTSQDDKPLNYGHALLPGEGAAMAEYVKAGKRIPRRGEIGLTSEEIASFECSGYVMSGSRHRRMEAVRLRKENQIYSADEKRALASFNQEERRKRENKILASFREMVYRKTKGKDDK", "log2 ratio of iodoacetamide-alkyne labeling": "0.496 (inactive)"}, {"target": "PBK C112 (UniProt Q96KB5)", "log2 ratio of iodoacetamide-alkyne labeling": "0.35 (inactive)"}, {"target": "ANKHD1 C777 (UniProt Q8IWZ3)", "log2 ratio of iodoacetamide-alkyne labeling": "0.251 (inactive)"}, {"target": "SMC5 C726 (UniProt Q8IY18)", "log2 ratio of iodoacetamide-alkyne labeling": "0.249 (inactive)"}, {"target": "AKAP1 C376 (UniProt Q92667)", "log2 ratio of iodoacetamide-alkyne labeling": "1.15 (active)"}, {"target": "EDC3 C137 (UniProt Q96F86)", "log2 ratio of iodoacetamide-alkyne labeling": "1.09 (active)"}, {"target": "UniProt Q6ZS17_C1137", "log2 ratio of iodoacetamide-alkyne labeling": "0.0366 (inactive)"}, {"target": "THOC2 C743 (UniProt Q8NI27)", "sequence (Q8NI27 whole entry, looked up)": "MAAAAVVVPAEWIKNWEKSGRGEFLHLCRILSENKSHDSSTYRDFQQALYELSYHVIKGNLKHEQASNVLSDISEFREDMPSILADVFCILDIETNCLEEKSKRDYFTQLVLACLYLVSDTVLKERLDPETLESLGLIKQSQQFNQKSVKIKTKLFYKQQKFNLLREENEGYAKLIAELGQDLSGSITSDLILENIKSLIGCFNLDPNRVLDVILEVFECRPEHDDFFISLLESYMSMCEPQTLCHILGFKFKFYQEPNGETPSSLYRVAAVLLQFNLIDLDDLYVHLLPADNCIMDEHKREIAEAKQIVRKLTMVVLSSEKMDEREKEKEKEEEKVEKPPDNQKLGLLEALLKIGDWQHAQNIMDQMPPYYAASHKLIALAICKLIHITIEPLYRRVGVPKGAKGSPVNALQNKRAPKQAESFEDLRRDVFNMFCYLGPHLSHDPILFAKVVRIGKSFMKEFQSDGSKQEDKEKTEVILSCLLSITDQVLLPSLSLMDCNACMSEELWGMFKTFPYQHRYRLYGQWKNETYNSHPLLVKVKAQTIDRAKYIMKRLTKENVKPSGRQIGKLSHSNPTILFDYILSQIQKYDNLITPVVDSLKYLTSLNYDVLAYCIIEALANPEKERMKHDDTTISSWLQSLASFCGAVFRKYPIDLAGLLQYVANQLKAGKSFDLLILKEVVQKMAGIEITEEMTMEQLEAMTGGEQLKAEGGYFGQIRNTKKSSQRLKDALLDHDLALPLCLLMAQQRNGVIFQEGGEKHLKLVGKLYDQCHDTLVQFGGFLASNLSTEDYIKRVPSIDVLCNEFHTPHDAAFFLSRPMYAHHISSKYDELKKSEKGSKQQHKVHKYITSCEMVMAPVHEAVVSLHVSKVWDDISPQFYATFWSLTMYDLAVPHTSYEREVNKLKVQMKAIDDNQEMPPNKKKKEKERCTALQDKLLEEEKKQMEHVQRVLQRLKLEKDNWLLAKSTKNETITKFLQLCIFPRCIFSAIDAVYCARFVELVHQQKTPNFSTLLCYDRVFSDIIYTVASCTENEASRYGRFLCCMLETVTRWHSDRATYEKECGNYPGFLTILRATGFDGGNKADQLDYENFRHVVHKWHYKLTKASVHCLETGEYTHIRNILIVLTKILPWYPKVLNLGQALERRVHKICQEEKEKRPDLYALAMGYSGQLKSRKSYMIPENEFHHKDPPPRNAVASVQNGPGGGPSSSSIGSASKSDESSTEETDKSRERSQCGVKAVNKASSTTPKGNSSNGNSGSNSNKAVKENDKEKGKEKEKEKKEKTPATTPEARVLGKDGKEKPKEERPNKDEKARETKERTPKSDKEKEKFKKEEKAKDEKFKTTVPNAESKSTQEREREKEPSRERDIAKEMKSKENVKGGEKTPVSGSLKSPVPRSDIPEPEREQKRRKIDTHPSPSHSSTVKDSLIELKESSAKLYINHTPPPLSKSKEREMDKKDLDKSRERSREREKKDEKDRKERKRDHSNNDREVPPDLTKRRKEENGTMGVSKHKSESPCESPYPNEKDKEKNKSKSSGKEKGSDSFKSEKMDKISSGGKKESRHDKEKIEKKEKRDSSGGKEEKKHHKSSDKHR", "log2 ratio of iodoacetamide-alkyne labeling": "0.442 (inactive)"}, {"target": "UniProt Q7Z4H7_C885", "log2 ratio of iodoacetamide-alkyne labeling": "0.286 (inactive)"}, {"target": "WDFY1 C287 (UniProt Q8IWB7)", "log2 ratio of iodoacetamide-alkyne labeling": "0.127 (inactive)"}, {"target": "ARL6IP6 C48 (UniProt Q8N6S5)", "log2 ratio of iodoacetamide-alkyne labeling": "0.392 (inactive)"}, {"target": "AKAP1 C147 (UniProt Q92667)", "log2 ratio of iodoacetamide-alkyne labeling": "1.02 (active)"}, {"target": "DHX30 C461 (UniProt Q7L2E3)", "sequence (Q7L2E3 whole entry, looked up)": "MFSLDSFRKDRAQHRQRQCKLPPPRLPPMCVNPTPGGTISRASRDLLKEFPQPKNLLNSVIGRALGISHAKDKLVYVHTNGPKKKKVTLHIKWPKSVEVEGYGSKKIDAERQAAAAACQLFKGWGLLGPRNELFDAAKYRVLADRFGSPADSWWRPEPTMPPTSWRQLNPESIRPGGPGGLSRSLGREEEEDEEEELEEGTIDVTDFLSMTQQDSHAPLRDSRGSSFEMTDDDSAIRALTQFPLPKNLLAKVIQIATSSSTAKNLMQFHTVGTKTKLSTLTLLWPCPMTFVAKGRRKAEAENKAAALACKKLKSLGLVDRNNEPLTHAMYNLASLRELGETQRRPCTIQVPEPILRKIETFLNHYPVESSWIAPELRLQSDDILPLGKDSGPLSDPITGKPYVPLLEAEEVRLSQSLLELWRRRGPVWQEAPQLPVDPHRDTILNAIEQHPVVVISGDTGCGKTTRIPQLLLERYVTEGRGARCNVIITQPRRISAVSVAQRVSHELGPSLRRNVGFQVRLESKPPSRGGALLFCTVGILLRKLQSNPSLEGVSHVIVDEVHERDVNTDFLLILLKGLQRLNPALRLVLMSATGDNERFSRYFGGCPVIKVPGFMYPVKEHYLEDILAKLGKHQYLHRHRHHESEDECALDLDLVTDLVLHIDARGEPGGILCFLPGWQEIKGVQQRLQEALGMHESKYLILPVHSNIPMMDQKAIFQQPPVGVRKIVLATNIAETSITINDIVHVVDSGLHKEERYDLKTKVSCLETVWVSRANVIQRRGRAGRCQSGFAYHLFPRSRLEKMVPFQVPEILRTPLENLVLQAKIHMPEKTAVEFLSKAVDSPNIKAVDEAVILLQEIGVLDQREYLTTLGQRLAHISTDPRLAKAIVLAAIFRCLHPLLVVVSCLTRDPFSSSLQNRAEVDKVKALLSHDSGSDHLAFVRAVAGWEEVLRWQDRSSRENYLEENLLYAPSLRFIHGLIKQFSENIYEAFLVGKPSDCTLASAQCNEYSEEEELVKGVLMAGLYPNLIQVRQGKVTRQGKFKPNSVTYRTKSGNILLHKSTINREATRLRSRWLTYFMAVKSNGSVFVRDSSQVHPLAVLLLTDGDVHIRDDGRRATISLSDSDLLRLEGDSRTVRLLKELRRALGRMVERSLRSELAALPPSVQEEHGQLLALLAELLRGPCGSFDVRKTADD", "log2 ratio of iodoacetamide-alkyne labeling": "0.193 (inactive)"}]}]}
